Assay results published in paper PMC7819943, “Rice protein-binding microarrays: a tool to detect cis-acting elements near promoter regions in rice”.
The full ranking holds about 68,000 sequences; the median of “fluorescence intensity (a.u.)” is about 9,100, and the highest 2% start at about 16,000. The list comes from a sample in which the highest values are over-represented; it also holds similar and randomly drawn sequences.

Each sequence was assayed against OsWRKY34 (Oryza sativa, UniProt Q0JBA9 1-250) (assay: protein-binding microarray (RPBM); PBS, 2% BSA, 51.3 ng/ul salmon testes DNA, 50 uM zinc acetate, 200 nM TF, 25 C, 1 h; high values mean tight binding). Settings: protein: recombinant; tags: N-terminal polyhistidine and DsRed monomer fusion (pET32a); label: CyDye5-dUTP incorporated in the synthesized complementary strand; 3' TTTTT single-stranded linker to array surface; dsDNA, one strand shown.
Chain of OsWRKY34 (Q0JBA9 entry or part of it): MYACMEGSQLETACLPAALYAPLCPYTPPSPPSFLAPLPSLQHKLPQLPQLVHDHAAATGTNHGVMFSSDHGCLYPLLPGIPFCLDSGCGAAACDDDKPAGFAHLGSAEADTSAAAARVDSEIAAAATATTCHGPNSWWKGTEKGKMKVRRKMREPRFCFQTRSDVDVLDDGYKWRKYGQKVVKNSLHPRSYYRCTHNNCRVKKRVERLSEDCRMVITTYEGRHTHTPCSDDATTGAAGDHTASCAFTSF
Procedure, shortened: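 The binding signal for each feature is its fluorescence intensity in arbitrary units. An Axon 4000B scanner was used to read a custom Agilent array that had been made double-stranded with Cy5-dUTP primer extension, blocked with 2% BSA, incubated at 25 °C for 1 h with 200 nM protein in PBS, 2% BSA, salmon testes DNA and 50 µM zinc acetate, and washed. The protein was an N-terminal polyhistidine–DsRed transcription factor fusion from E. coli BL21-CodonPlus, purified on Ni–NTA.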

Sequence | binding signal
ACGACCCCTCCAACACATTTCCCTCGCGTCTCGTTGCGATCGGAGTCACCTAGTGCAG | 8480 fluorescence intensity (a.u.)
CCCACTATCATCCGTCATCCGTGCAACGCACGGGCATTATCGGAGTCACCTAGTGCAG | 9340 fluorescence intensity (a.u.)
CTGCTAGCCCGGTTAATCTACCAAAACCCGTCTTGATTTACGGAGTCACCTAGTGCAG | 9070 fluorescence intensity (a.u.)
ATCTTTTTACCCAATTCTTGATCACTCTTCTTGGTCGTTCCGGAGTCACCTAGTGCAG | 8060 fluorescence intensity (a.u.)
GGTCGTCGTCTTTGCATTGTCTCCTTGTCCGGTACGTTGGCGGAGTCACCTAGTGCAG | 9400 fluorescence intensity (a.u.)
AGACATTCTCCATTTTCTTTCTTCTCTTCACTCACACTCACGGAGTCACCTAGTGCAG | 8800 fluorescence intensity (a.u.)
TCGCAGCAGCTGTTTTACCGGCTAGTTTTTTGCACACATCCGGAGTCACCTAGTGCAG | 8600 fluorescence intensity (a.u.)
TTTTGACTTTCTCTTACACTGTTTGACCATTTATCTTATTCGGAGTCACCTAGTGCAG | 14000 fluorescence intensity (a.u.)
CATCTTCGTCCTTTAAATTTGTTTTATTTTAAATCCTCTACGGAGTCACCTAGTGCAG | 8400 fluorescence intensity (a.u.)
TTCCTTTTTTTATGCAACTTTGACAAGCCTAATAGATATACGGAGTCACCTAGTGCAG | 8500 fluorescence intensity (a.u.)
GGCCAATAAGTTCCAGTTCTCTTCTTAAGGCCCATTAGACCGGAGTCACCTAGTGCAG | 61800 fluorescence intensity (a.u.)
GGGCGGTTCTTCTTCTTCGTCTTCGTCTTGGCGCCGGTCGCGGAGTCACCTAGTGCAG | 17200 fluorescence intensity (a.u.)
TGCTCCGACCACTGCCCACCCCGCTCCACCGGCTAGAGAGCGGAGTCACCTAGTGCAG | 9120 fluorescence intensity (a.u.)
CGTTTGTACTGTGTGGTGGTTGGTGATTGGGTGTTGTGCCCGGAGTCACCTAGTGCAG | 13900 fluorescence intensity (a.u.)
CGGAGGCATGGGGAGGCTGCTGCGGCGCCAATTGTGGCCACGGAGTCACCTAGTGCAG | 8860 fluorescence intensity (a.u.)
ACGCCATTGACTTTTTAGCAGATGTTTGACCGTTCGTTTTCGGAGTCACCTAGTGCAG | 20700 fluorescence intensity (a.u.)
GGAGGGAGTAGTATATTGGGGATTTTCAGTTGGGTCTGGGCGGAGTCACCTAGTGCAG | 14200 fluorescence intensity (a.u.)
CTCCCGTGTCCCATTTAAAACCTTCTTCTTCTTCTTCGCTCGGAGTCACCTAGTGCAG | 8650 fluorescence intensity (a.u.)
CTCTAACAGTCTGCTATTATATCTGCTCTCATGCGTCATCCGGAGTCACCTAGTGCAG | 11100 fluorescence intensity (a.u.)
GCAGCGCTCGTCTCTCTCTGTCTCTCCACTCTCTTCTCTCCGGAGTCACCTAGTGCAG | 10100 fluorescence intensity (a.u.)
TCCGGGCTGGGTGGGTGGGGTGGGGATGGAGCTTGCCTGGCGGAGTCACCTAGTGCAG | 24100 fluorescence intensity (a.u.)
GTTTGGCCATGGTGCCGTCGTTGTCTCGTTGATGCTTAGTCGGAGTCACCTAGTGCAG | 10700 fluorescence intensity (a.u.)
TGACGTTTGACCAAAGTTTTCTTCAATTTTTCAGAAATGGCGGAGTCACCTAGTGCAG | 9900 fluorescence intensity (a.u.)

Sequence | binding signal
GGCGGTGGGTGGGTGGAGCCGTGGAGGGATGGAGGGAGGGCGGAGTCACCTAGTGCAG | 37900 fluorescence intensity (a.u.)
GGAGAAAAAGGGGAGGGAGGGAGATGATGACGTGTAGGGGCGGAGTCACCTAGTGCAG | 8550 fluorescence intensity (a.u.)
GCCAGTTAGGGACCTAGGGACTTGGGTTGGGCGGGAACTTCGGAGTCACCTAGTGCAG | 14100 fluorescence intensity (a.u.)
CCTTGGGTGGGTACGGATTGGATTAGGGAGGGGAGCACAACGGAGTCACCTAGTGCAG | 17600 fluorescence intensity (a.u.)
TGCGTGTTGTGTGTGTGGGTGATCTTTGGCGCGCCTCGTCCGGAGTCACCTAGTGCAG | 8120 fluorescence intensity (a.u.)
GGATACTGCACAGCCCTTGATCACAATACAGTGCATTTCTCGGAGTCACCTAGTGCAG | 9450 fluorescence intensity (a.u.)
GGCTTCATCACAGCATCCATCGCCGCCGGCCACCACCACCCGGAGTCACCTAGTGCAG | 12700 fluorescence intensity (a.u.)
ATGCCGCTCTATCTCTCTCTCTCTCTCTCTCTCTCTCTCTCGGAGTCACCTAGTGCAG | 9760 fluorescence intensity (a.u.)
CCTGTGCGTGGTCGGGTTAATTTGTCAGTCTGTCACTTACCGGAGTCACCTAGTGCAG | 10200 fluorescence intensity (a.u.)
TCCGTTTTTTAATAGATGACGCCGTTGACTTTTTCTCACACGGAGTCACCTAGTGCAG | 31700 fluorescence intensity (a.u.)
AGCGCGCGCAGCTTTGCAGGCGTGGTCGGGGTCGTTGTGCCGGAGTCACCTAGTGCAG | 9700 fluorescence intensity (a.u.)
TTTCTCATATGTTTGACCATTCGTCTTATTAAAAAAATTTCGGAGTCACCTAGTGCAG | 8930 fluorescence intensity (a.u.)
TGACTTTTTAGCATATGTTTGACCGTTCGTCTTATTCAAACGGAGTCACCTAGTGCAG | 13600 fluorescence intensity (a.u.)
TGTACTGTAGGGGTGGGATTGTGATTGGAAAATGAATGAACGGAGTCACCTAGTGCAG | 18600 fluorescence intensity (a.u.)
TTTGTTCTCTTTTATATGTAACACTTGCATATTTACCTTCCGGAGTCACCTAGTGCAG | 8980 fluorescence intensity (a.u.)
TACCCACACCGATCTGCCGCTGCCCAGTTCCACCTACTTTCGGAGTCACCTAGTGCAG | 16800 fluorescence intensity (a.u.)
ATGATTTTTGGGTCATTTGGTTTGTTTTTGACTTTTGCAACGGAGTCACCTAGTGCAG | 12100 fluorescence intensity (a.u.)
GTTTGACACCGTTGACTTTTTTAAATATGTTTGACCGTTTCGGAGTCACCTAGTGCAG | 25000 fluorescence intensity (a.u.)
TTGATTTCTCTGAGTTTGTGTTCTTGGCATCATCATCATTCGGAGTCACCTAGTGCAG | 11400 fluorescence intensity (a.u.)
CACTATTCCTTTCCGGATTGCTTCTGCGTTCTACTTGATGCGGAGTCACCTAGTGCAG | 11000 fluorescence intensity (a.u.)
CATCGTTGACCAAGAATAAGAACAGCGAATTTGCATAATGCGGAGTCACCTAGTGCAG | 14700 fluorescence intensity (a.u.)
CGCAAGGGAGAATAGGGGTGTTGAGAGGAGGGGCGACAGGCGGAGTCACCTAGTGCAG | 8240 fluorescence intensity (a.u.)
TTTGCACTGGTTTTGTAAGTTGGGGATGTATTGTATGAGGCGGAGTCACCTAGTGCAG | 9560 fluorescence intensity (a.u.)
